How the values were obtained:
Test in all cases: log2 ratio of Biotin-Ahx-Ub-VS probe labelling (fragment/DMSO); higher = less target engagement (more negative = stronger competition), active = hit call of the paper (q ≤ 0.05, log2 ratio ≤ -1)
Conditions in all cases: compound concentration: 200 uM; treatment time: 3 h
USP34 = USP34 (UniProt Q70CQ2)
Procedure, shortened: (§1)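 HEK293T lysate (495 µg per sample, in Tris/CHAPS/IGEPAL buffer with protease inhibitors) was exposed in triplicate for 3 h to fragment at 200 µM or to vehicle, then to Biotin-Ahx-Ub-VS at 0.5 µM final for 1 h. Labelled DUBs were enriched on NeutrAvidin, digested with LysC and trypsin, and analysed by diaPASEF LC-MS/MS. Spectronaut label-free quantities were normalised to the global median, and values are average log2 ratios of fragment over vehicle from an unpaired t-test. Only proteins with ≥2 unique peptides were used.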

USP36 = molecular target: T1, USP36 (UniProt Q9P275)
T1 sequence (whole entry): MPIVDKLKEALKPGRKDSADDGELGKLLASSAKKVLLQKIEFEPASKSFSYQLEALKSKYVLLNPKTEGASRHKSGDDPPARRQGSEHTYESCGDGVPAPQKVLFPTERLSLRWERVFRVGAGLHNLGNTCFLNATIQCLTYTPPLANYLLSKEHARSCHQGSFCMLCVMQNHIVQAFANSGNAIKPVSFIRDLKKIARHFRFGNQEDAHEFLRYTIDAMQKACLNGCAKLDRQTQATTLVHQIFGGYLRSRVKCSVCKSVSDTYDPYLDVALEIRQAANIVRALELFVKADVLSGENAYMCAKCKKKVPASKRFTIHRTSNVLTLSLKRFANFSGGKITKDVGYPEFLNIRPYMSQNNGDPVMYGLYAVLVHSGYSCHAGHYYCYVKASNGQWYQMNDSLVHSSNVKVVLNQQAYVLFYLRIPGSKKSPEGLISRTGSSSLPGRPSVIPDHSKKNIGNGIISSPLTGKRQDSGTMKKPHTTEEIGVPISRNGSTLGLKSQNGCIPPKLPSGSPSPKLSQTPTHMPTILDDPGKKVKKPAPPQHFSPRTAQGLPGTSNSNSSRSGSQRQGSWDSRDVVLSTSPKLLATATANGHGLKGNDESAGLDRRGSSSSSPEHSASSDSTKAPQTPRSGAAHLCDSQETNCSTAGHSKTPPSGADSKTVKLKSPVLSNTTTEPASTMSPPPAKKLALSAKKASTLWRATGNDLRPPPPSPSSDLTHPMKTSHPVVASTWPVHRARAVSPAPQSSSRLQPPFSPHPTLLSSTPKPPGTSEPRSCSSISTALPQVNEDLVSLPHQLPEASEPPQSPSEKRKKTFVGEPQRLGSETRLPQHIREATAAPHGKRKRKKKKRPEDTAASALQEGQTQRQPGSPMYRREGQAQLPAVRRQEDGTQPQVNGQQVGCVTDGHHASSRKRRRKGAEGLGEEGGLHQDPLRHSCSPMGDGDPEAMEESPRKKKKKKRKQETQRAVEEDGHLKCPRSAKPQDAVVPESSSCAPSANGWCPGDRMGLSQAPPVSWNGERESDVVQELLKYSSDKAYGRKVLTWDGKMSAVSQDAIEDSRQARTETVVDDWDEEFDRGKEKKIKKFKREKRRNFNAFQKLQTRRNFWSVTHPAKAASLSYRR
Procedure, shortened: as §1

USP38 = molecular target: T2, USP38 (UniProt Q8NB14)
T2 sequence (whole entry): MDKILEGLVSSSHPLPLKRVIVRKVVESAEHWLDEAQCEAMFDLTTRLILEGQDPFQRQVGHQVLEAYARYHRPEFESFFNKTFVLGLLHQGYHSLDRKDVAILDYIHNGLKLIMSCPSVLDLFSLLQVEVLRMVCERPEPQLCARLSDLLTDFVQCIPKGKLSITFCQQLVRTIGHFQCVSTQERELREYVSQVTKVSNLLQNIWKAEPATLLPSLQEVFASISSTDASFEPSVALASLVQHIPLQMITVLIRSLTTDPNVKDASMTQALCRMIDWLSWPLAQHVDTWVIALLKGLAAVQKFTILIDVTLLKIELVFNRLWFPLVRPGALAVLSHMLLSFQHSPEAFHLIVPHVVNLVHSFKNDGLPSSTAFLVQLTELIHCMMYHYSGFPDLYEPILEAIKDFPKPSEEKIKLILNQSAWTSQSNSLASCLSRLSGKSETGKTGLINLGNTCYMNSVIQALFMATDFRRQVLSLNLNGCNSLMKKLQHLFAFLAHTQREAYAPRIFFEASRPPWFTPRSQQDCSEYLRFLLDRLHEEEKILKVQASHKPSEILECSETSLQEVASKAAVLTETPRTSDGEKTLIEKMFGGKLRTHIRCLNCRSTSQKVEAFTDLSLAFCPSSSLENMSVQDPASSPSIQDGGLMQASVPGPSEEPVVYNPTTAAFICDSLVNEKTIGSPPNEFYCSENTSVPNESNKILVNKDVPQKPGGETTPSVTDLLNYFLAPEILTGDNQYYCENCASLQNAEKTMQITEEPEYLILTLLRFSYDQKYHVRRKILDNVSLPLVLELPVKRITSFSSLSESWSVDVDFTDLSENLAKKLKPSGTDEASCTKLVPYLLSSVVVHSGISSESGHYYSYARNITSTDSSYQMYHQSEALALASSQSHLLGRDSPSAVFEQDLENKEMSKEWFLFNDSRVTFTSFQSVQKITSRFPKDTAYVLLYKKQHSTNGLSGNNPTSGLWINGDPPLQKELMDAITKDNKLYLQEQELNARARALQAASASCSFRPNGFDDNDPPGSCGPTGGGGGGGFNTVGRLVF
Procedure, shortened: as §1

USP39 = molecular target: T3, USP39 (UniProt Q53GS9)
T3 sequence (whole entry): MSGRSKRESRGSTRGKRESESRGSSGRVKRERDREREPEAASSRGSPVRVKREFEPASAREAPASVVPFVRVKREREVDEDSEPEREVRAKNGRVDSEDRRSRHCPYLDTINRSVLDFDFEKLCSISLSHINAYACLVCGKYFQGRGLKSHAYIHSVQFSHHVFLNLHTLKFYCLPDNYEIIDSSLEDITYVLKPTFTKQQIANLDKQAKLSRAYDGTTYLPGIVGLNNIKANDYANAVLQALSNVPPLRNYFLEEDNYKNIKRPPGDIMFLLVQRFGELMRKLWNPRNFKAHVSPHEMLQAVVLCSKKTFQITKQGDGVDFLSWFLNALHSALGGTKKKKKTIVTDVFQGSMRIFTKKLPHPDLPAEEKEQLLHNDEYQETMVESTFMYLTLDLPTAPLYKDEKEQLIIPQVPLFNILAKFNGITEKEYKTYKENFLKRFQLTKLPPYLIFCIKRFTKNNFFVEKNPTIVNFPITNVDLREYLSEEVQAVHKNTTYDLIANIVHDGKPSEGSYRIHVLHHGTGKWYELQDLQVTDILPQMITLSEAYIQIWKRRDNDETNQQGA
Procedure, shortened: as §1

USP4 = molecular target: T4, USP4 (UniProt Q13107)
T4 sequence (whole entry): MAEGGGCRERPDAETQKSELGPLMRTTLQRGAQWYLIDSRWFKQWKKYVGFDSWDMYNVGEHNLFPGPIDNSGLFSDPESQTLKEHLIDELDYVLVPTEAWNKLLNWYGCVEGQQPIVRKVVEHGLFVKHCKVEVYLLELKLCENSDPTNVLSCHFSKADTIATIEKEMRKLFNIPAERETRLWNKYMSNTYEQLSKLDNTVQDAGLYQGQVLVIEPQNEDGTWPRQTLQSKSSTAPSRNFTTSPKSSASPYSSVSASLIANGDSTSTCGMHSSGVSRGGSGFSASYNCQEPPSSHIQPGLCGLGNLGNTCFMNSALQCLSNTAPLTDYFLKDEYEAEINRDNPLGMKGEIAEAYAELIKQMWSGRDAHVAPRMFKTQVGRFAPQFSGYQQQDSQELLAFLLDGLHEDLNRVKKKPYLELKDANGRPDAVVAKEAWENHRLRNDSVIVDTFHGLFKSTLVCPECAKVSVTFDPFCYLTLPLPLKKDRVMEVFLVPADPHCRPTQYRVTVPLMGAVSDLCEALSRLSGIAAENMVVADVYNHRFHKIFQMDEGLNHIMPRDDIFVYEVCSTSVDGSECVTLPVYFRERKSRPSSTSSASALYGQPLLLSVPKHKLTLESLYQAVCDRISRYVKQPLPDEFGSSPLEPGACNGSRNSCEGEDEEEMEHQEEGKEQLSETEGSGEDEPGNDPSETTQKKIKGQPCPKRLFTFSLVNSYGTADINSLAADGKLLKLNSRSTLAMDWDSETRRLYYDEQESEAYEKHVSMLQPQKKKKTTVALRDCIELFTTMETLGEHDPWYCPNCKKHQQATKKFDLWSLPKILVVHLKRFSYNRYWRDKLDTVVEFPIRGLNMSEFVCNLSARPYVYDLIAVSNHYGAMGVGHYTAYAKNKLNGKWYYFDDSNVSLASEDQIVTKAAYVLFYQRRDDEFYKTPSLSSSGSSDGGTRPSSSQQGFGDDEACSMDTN
Procedure, shortened: as §1

Measured: log2 ratio of Biotin-Ahx-Ub-VS probe labelling

Sequence of USP34 (Q70CQ2 whole entry, the tested form may be a part): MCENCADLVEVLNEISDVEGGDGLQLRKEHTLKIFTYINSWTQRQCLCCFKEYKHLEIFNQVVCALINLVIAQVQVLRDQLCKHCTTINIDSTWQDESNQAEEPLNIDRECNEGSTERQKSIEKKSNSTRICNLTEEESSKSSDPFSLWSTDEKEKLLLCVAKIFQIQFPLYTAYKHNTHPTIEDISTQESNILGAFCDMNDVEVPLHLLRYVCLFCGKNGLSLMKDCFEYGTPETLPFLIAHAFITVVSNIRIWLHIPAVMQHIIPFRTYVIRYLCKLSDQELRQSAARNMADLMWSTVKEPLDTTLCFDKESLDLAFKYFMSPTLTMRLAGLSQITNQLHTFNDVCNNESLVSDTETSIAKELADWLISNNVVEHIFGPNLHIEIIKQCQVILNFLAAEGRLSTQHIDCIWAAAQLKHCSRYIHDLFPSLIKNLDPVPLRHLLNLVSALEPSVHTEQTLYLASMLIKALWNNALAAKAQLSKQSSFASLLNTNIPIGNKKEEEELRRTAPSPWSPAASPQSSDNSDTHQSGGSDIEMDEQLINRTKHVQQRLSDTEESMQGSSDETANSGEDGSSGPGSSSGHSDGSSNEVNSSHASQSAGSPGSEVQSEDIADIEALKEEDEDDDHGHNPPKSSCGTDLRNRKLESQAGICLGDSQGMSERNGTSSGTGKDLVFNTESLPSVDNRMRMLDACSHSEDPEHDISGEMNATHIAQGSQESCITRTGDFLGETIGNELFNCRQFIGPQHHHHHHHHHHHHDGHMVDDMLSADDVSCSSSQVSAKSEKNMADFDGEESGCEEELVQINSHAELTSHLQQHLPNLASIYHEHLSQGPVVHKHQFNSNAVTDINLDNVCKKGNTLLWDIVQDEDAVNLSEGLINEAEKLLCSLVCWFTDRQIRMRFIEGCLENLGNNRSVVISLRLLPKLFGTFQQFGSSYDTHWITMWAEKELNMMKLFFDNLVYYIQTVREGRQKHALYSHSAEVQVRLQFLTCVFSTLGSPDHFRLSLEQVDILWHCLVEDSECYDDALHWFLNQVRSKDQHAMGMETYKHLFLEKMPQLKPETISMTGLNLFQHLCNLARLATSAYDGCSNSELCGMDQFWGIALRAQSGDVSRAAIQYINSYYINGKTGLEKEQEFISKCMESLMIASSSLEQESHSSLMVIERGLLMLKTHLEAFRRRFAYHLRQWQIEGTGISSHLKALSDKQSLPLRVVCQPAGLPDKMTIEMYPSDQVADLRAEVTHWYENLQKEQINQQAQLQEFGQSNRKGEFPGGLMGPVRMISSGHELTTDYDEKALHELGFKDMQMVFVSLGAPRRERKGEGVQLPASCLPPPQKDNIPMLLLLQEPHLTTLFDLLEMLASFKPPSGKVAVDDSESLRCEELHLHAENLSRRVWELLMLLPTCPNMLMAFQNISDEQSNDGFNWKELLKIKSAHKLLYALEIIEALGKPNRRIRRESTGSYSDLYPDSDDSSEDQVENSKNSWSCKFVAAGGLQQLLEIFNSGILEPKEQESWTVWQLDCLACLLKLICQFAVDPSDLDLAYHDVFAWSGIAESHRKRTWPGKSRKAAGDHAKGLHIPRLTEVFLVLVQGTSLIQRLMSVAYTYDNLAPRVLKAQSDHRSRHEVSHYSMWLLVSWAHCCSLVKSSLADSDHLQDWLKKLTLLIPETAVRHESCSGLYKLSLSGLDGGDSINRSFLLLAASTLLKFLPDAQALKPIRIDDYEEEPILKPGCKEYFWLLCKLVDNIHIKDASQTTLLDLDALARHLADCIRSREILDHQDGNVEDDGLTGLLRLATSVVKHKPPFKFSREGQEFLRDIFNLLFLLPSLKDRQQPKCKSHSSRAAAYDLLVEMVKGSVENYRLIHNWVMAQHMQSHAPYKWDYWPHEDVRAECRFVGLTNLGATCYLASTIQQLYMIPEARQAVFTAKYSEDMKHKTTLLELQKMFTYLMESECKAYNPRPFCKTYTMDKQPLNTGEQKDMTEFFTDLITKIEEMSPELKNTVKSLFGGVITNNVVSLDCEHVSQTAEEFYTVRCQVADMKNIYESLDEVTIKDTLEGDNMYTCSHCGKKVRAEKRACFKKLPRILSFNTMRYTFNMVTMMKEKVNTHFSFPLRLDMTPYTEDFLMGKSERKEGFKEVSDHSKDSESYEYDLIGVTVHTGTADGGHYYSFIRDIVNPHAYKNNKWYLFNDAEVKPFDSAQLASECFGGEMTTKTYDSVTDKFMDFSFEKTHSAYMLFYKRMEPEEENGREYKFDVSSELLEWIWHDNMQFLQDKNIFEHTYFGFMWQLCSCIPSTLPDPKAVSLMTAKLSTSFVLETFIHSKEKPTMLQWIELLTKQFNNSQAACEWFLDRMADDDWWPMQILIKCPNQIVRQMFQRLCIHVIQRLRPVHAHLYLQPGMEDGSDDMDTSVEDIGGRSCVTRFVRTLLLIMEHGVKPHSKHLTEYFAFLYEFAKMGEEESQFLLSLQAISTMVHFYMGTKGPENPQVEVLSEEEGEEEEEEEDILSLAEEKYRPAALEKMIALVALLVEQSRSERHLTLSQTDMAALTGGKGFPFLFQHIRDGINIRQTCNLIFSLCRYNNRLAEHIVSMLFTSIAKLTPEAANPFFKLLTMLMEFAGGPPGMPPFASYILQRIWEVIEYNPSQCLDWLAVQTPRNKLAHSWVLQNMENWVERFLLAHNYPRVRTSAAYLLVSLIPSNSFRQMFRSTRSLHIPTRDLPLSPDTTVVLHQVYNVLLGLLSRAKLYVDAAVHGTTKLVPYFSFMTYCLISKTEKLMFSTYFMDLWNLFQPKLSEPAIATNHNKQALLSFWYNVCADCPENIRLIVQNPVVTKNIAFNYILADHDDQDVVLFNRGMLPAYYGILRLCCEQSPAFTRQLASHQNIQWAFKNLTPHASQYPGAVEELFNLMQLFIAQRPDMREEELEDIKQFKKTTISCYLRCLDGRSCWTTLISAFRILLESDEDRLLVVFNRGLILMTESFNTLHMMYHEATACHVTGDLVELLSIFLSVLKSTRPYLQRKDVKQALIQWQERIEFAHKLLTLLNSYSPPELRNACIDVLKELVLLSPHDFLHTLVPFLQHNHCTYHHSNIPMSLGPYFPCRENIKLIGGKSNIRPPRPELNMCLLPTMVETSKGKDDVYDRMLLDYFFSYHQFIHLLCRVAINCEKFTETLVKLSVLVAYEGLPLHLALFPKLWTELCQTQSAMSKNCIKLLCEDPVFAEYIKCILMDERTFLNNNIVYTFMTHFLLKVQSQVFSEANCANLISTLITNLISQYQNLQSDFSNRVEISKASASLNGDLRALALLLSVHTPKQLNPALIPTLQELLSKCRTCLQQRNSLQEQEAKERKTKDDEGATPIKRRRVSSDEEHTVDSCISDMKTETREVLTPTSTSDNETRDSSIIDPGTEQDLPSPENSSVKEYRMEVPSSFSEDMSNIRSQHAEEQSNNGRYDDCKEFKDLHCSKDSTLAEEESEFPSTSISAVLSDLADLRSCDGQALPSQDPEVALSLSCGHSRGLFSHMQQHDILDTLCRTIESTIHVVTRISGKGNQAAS

O=C(CCl)N[C@H]1CCS(=O)(=O)c2ccccc21
inactive: USP34 -0.277 | USP36 -0.115 | USP38 -0.13 | USP39 -0.176 | USP4 -0.212

From the supplement of paper PMC11732987, “Enantioselective OTUD7B fragment discovery through chemoproteomics screening and high-throughput optimisation” (Communications Chemistry, 2025)
